Results taken from PubChem BioAssay.
Where “and” joins values, the source holds several entries; their conditions need not be identical. Equal entries are not always repeated. Calls of active or inactive are those of the source.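 Rule for the calls: active = compounds killing one labelled cell type while sparing the other, by normalised counts and ratio limits, not self-fluorescent; inactive = the rest.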

Test: differential killing of epithelial or mesenchymal cells, primary screen, imaging, PC-3E GFP, TEM4-18 mCherry, co-culture (AID 1345086);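 note: cells exposed to compound for 72 h before imaging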;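 for red/green cell ratio (normalised): normalised mesenchymal count divided by normalised epithelial count so high means epithelial killing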
Conditions: imaging cell counts, at 1 µM; for red/green cell ratio (normalised): actives lie on both sides, counts scaled to control wells, 1 = unselective
[1] = measured here: epithelial PC-3E GFP cell survival
[2] = measured here: mesenchymal TEM4-18 mCherry cell survival

| Structure (SMILES) | red/green cell ratio (normalised) | normalised cell number [1] | normalised cell number [2] |
| --- | --- | --- | --- |
| O=c1c(-c2ccc(O)cc2)coc2c(C3O[C@H](CO)[C@@H](O)[C@H](O)[C@H]3O)c(O)ccc12 (stereo not given in full) | 1 (inactive) | 1.12 | 1.13 |
| CC(C)/C(O)=C1/C(=O)O[C@@H](c2ccoc2)[C@]2(C)C(O)[C@@H](O)[C@@]34OC5(C)OC67CC(C)(C(O)[C@]6(O)[C@@H](O)[C@]3(O5)C12)[C@H](CC(=O)O)C74C (stereo not given in full) | 1.06 (inactive) | 1 | 1.06 |
| C[C@@H](O)[C@H]1C(=O)N2C(C(=O)O)=C(SC3CN[C@H](C(=O)N(C)C)C3)[C@H](C)[C@H]12 (stereo not given in full) | 1.01 (inactive) | 0.98 | 0.99 |
| CC(CC(=O)N1C(=O)OC[C@@H]1Cc1ccccc1)N1C(=S)OC[C@H]1c1ccccc1 (stereo not given in full) | 0.87 (inactive) | 1.17 | 1.02 |
| Oc1ccc2ccccc2c1Oc1ccc2ccccc2c1 | 0.92 (inactive) | 0.86 | 0.79 |
| COC(=O)C1O[C@H](OCc2ccc(OC)cc2)[C@@H](OC(=O)c2ccccc2)[C@@H](OC(=O)c2ccccc2)C1O (stereo not given in full) | 0.84 (inactive) | 1.32 | 1.11 |
| COc1cc(O)c2c(c1)[C@@H](O)[C@@]13CO[C@@H](O)[C@@]1(O3)C2=O | 1.09 (inactive) | 1.01 | 1.1 |
| CC/C=C\[C@H](O)[C@H](O)C1=C(C)C(=O)[C@]2(O1)C(=O)N[C@@](OC)(C(=O)c1ccccc1)[C@@H]2O | 1.21 (inactive) | 0.79 | 0.95 |
| COc1cc(/C=C/C(=O)/C=C(O)/C=C/c2ccc(O)c(OC)c2)ccc1O | 1.04 (inactive) | 1.02 | 1.06 |
| CC1(C)CC2C1CCC1(CBr)CCC3C(CC(=O)O)C(=O)OC32C1 (stereo not given) | 0.9 (inactive) | 1.14 | 1.02 |
| O=C1C[C@@H]2[C@H](Br)[C@@H](O)C[C@@H]2O1 | 0.73 (inactive) | 1.24 | 0.91 |
| O=c1c(O)cccc2cc(O)c(O)c(O)c12 | 0.92 (inactive) | 1.11 | 1.02 |
| C=C(C)n1cc(C(=O)OC)c(=O)c2cc(F)c(F)c(OC)c21 | 1.15 (inactive) | 0.99 | 1.14 |
| Clc1ccc2ncc(Cl)nc2c1 | 1.15 (inactive) | 0.91 | 1.05 |
| CC[C@H](CCC(C)[C@H]1CCC2C3CCC4C[C@@H](O)CC[C@]4(C)C3CC[C@@]21C)C(C)C (stereo not given in full) | 1.11 (inactive) | 0.91 | 1.01 |
| C=C(C)n1cc(C(=O)O)c(=O)c2cc(F)c(N3CC[C@@H](CN)C3)c(OC)c21 | 1.13 (inactive) | 1.07 | 1.21 |
| COC(=O)C[C@H]1C2(C)CC34OC5(C)O[C@]6(C7/C(=C(/OC)C(C)C)C(=O)O[C@@H](c8ccoc8)[C@]7(C)C(OC(=O)C(C)C)[C@@H](OC)[C@]6(O5)C13C)[C@H](OC)[C@@]4(OC)C2OC(C)=O (stereo not given in full) | 0.95 (inactive) | 1.04 | 1 |
| O=C(O)CNc1ccc(Cl)cc1[N+](=O)[O-] | 1.05 (inactive) | 1.11 | 1.17 |
| COC(=O)[C@H](Cc1ccccc1)NC(=O)/C(=C1\OC(=O)C(c2ccccc2)=C1O)c1ccccc1 | 0.97 (inactive) | 0.92 | 0.9 |
| COc1cc(C(O)CO)oc1C=O (stereo not given) | 0.86 (inactive) | 1.08 | 0.93 |

| Structure (SMILES) | red/green cell ratio (normalised) | normalised cell number [1] | normalised cell number [2] |
| --- | --- | --- | --- |
| O=c1c(O)cc([C@H]2Oc3cc(O)cc(O)c3C[C@H]2O)cc2c([C@H]3Oc4cc(O)cc(O)c4C[C@@H]3O)cc(O)c(O)c12 | 0.92 (inactive) | 1.03 | 0.95 |
| C[C@H](Cc1cc(O)cc(O)c1C(=O)O[C@H](C)CC(=O)O[C@H](C)Cc1cc(O)cc(O)c1C(=O)O[C@H](C)CC1Cc2cc(O)cc(O)c2C(=O)O1)OC(=O)C[C@@H](C)O (stereo not given in full) | 0.98 (inactive) | 0.85 | 0.83 |
| OCCN1C[C@H](O)[C@@H](O)C(O)C1CO (stereo not given in full) | 1.19 (inactive) | 1.01 | 1.21 |
| COC(=O)C[C@H]1C2(C)CC34OC5(C)O[C@]6(C7/C(=C(/O)C(C)C)C(=O)O[C@@H](c8ccoc8)[C@]7(C)C(OC(C)=O)[C@@H](OC(C)=O)[C@]6(O5)C13C)[C@H](OC(C)=O)[C@@]4(O)C2OC(=O)C(C)C (stereo not given in full) | 1.02 (inactive) | 1.08 | 1.1 |
| C[C@]12CCc3occc3C1CC[C@@]13C[C@@H](CCC12)[C@@](O)(CO)C3 (stereo not given in full) | 1.12 (inactive) | 0.94 | 1.06 |
| O=C(O)C1CC(C2CCCCN2)CN2CCCCC12 (stereo not given) | 1.06 (inactive) | 0.95 | 1 |
| CC1CCC2(OC1)OC1CC3C4CCC5C[C@@H](O)CCC5(C)C4=CCC3(C)C1[C@@H]2C (stereo not given in full) | 0.87 (inactive) | 1.08 | 0.94 |
| CC(=O)OC1CCC2(C)C3CC(=O)C4(C)C(CC5OC6(CCC(C)CO6)[C@@H](C)C54)C3CC[C@H]2C1 (stereo not given in full) | 0.89 (inactive) | 1.05 | 0.93 |
| Cc1ccc([C@H](C)CC(=O)N2C(=S)O[C@H]3Cc4ccccc4[C@H]32)cc1 | 0.95 (inactive) | 1.05 | 1 |
| CCC[C@@H]1Cc2cc3c(-c4c(O)cc(O)c5c(O)c6c(cc45)C[C@@H](CCC)OC6=O)c(O)cc(O)c3c(O)c2C(=O)O1 | 0.85 (inactive) | 1.2 | 1.02 |
| COc1c(F)c(F)cc(C(=O)O)c1F | 1.1 (inactive) and 1.01 (inactive) | 0.89 and 0.98 | 0.98 and 0.99 |
| CC(C)CCCC(C)C1CCC2C3=CC[C@H]4C[C@@H](O)CC[C@]4(C)C3CC[C@@]21C (stereo not given in full) | 0.98 (inactive) | 1.1 | 1.08 |
| COC(=O)c1cn(C2CC2)c2c(OC)c(F)c(F)cc2c1=O | 0.9 (inactive) | 1.11 | 1 |
| COc1cc(OC)c2c(c1)OC(c1ccccc1)CC2=O (stereo not given) | 1.1 (inactive) | 0.99 | 1.08 |
| C[C@]12CCC3c4ccc(OC(=O)c5ccccc5)cc4CCC3C1CC[C@@H]2O (stereo not given in full) | 1.1 (inactive) | 1 | 1.1 |
| Cc1ccc(S[C@H]2OC(COCc3ccccc3)C(O)[C@@H]3OC(=O)N[C@H]23)cc1 (stereo not given in full) | 1.07 (inactive) | 0.9 | 0.96 |
| COc1cc([C@@H]2c3cc4c(cc3[C@H](O)C3COC(=O)[C@H]32)OCO4)cc(OC)c1OC (stereo not given in full) | 1.4 (inactive) | 0.16 | 0.22 |
| COC(=O)C[C@@H]1C2(C)C(=O)[C@@H](CC3=C4C=C(OC)O[C@@H](c5ccoc5)[C@]4(C)CCC32)[C@H](O)C1(C)C (stereo not given in full) | 1.13 (inactive) | 0.99 | 1.12 |
| CC(=O)O[C@@H]1C[C@@]2(C)C(CC[C@@H]2C(C)=O)C2CCC3=CC(=O)CC[C@]3(C)C21 (stereo not given in full) | 1.08 (inactive) | 0.87 | 0.94 |
| CCCc1ccc(C(=O)O)nc1 | 0.84 (inactive) | 1.18 | 0.99 |

| Structure (SMILES) | red/green cell ratio (normalised) | normalised cell number [1] | normalised cell number [2] |
| --- | --- | --- | --- |
| C[C@H]1C[C@H](O)[C@H]2[C@@H](C=C[C@@](C)(O)[C@]2(C)C(=O)CCO)C1 | 0.95 (inactive) | 0.32 | 0.3 |
| CC(=O)OCC1O[C@H](Sc2ccc(C)cc2)[C@@H]2[C@@H](OC(=O)N2C(=O)OCc2ccccc2)C1OC(C)=O (stereo not given in full) | 0.78 (inactive) | 1.24 | 0.96 |
| CC1CCC2OC2C/C=C/C(=O)c2c(O)cc(O)cc2CC(=O)O1 (stereo not given) | 0.83 (inactive) | 0.88 | 0.73 |
| O=C(O)C(O)[C@H](O)[C@H](O)[C@H](O)[C@H](O)CO (stereo not given in full) | 1.28 (inactive) | 1.07 | 1.37 |
| NCc1ccccc1CC(=O)NC1C(=O)N2C(C(=O)O)=C(CSc3nnnn3CC(=O)O)CSC12 (stereo not given) | 0.82 (inactive) | 1.19 | 0.98 |
| C=C1C(=O)OC(C(=O)O)C1(O)CCCCCCCCC (stereo not given) | 0.96 (inactive) | 1.02 | 0.98 |
| C[C@@H]1C=C2C=C[C@@](C)(O)[C@](C)(C(=O)CCO)[C@H]2[C@@H](O)C1 | 0.85 (inactive) | 1.08 | 0.91 |
| CC(CC(=O)N1CCOC1=O)N1C(=S)OC[C@@H]1c1ccccc1 (stereo not given in full) | 1.05 (inactive) | 0.85 | 0.89 |
| CC(C)CC1OC23SCC(c4ccccc4)N2C(=O)C1C(C)S3 (stereo not given) | 0.8 (inactive) | 1.19 | 0.96 |
| CC1(C)C[C@H]2[C@@]1(O)[C@@H](O)C[C@]1(C)[C@H](O)C=C[C@]21CO | 0.9 (inactive) | 1.19 | 1.07 |
| COCC1O[C@@H](OC)[C@@H](OCc2ccccc2)[C@@H](OCc2ccccc2)C1O (stereo not given in full) | 0.86 (inactive) | 1.18 | 1.01 |
| CC1O[C@@H](Oc2c(-c3ccc(O)c(O)c3)oc3cc(O)cc(O)c3c2=O)[C@H](O)[C@H](O)[C@H]1O (stereo not given in full) | 1.01 (inactive) | 1.01 | 1.02 |
| C[C@@H]1C(=O)NC(Cc2ccccc2)C(=O)N2CCCC[C@H]2C(=O)O[C@H]([C@@H](C)CCCC[C@@H](C)O)C[C@H]1O (stereo not given in full) | 0.9 (inactive) | 1.03 | 0.93 |
| CN(C)c1cccc2c(S(N)(=O)=O)cccc12 | 1.01 (inactive) | 1.15 | 1.16 |
| C[C@H](CCC(=O)NCC(=O)O)[C@H]1CCC2C3C(C[C@H](O)[C@@]21C)[C@@]1(C)CC[C@@H](O)CC1C[C@H]3O (stereo not given in full) | 1.13 (inactive) | 0.89 | 1.01 |
| C=C1C(=O)O[C@@H]2C(=O)O[C@@H](CCCCCCCC)[C@H]12 | 0.86 (inactive) | 1.04 | 0.89 |
| CC1=C(/C=C/C(C)=C/C=C/C(C)=C/C=C/C=C(C)/C=C/C=C(C)/C=C/C2=C(C)C(=O)C(O)CC2(C)C)C(C)(C)CC(O)C1=O (stereo not given) | 1.11 (inactive) | 0.97 | 1.08 |
| Cc1cc2c(CO)cc(O)cc2o1 | 1 (inactive) | 0.92 | 0.92 |
| CC(=O)OCC(=O)[C@H]1CCC2C3CC=C4C[C@@H](O)CC[C@]4(C)C3CC[C@@]21C (stereo not given in full) | 0.94 (inactive) | 0.99 | 0.93 |
| CC1CC2OC2/C=C/C(O)CC(=O)O1 (stereo not given) | 0.97 (inactive) | 1.06 | 1.02 |
